Measured values taken from ChEMBL document CHEMBL3988442, “University of Dundee, Small-Polar-MMV Screening Library” (2021).
About 13,000 (27%) of roughly 48,000 compounds showed an effect of 50% or more. This is one part of the list.

Each compound was assayed on Wolbachia pipientis (assay: Anti-Wolbachia Cell-Based Screen). Conditions: 5 µM.
Assay type: functional
Set-up: scale not given: in the data most compounds retested in dose-response had high values

| Compound | Percent Effect |
| --- | --- |
| Cc1ccc(N2CCO[C@@H]3CN(Cc4cccc(C)n4)CC[C@@H]3C2)nn1 | 0.9995% |
| N#Cc1cc(NC(=O)c2ccccc2)ccc1N1CCC(O)CC1 | 8.386% |
| c1cnn(CC2CN(c3ncnc4c3CCC4)CCO2)c1 (stereo not drawn) | -17.69% |
| CC(NC(=O)c1cc2n(n1)CCCN(C)C2)c1cn2ncsc2n1 (stereo not drawn) | 2.374% |
| CN(C)C[C@@H]1CN(C(=O)Cc2ccc3ccccc3c2)C[C@@H]1CO | -10.12% |
| O=C(C1CCCCC1)N1CCC(c2n[nH]c3nccnc23)CC1 | 126.4% |
| CN1CC2(CCN(Cc3ccoc3)CC2)COc2ccccc2S1(=O)=O.O=C(O)C(F)(F)F | 1.89% |
| CN(C)S(=O)(=O)N1C[C@H]2CCC[C@@]2(COCC2CC2)C1 | -7.001% |
| Cc1noc(C)c1CN1CCC2(CC1)CN(c1ccccn1)CCO2.O=C(O)C(F)(F)F.O=C(O)C(F)(F)F | -6.126% |
| Cc1cc(C(=O)NCc2cc(C)oc2C)no1 | 107.3% |
| NC(=O)C1CCN(Cn2nc(-c3ccc(F)cc3)oc2=O)CC1 | -1.438% |
| CCC(CN1CCCC1)n1cncc1-c1cnn(Cc2ccccc2)c1.Cl (stereo not drawn) | 116% |
| CC(C)Cc1cc(C(=O)NC(C)(C)c2nnc(N)s2)n(C)n1 | -11.71% |
| CN(Cc1ccco1)Cc1cnc2n1CCN(c1ncccn1)CC2.O=C(O)C(F)(F)F | 6.885% |
| O=C(NCCO)C1(Cc2cc(-c3ccc(F)cc3F)no2)CCOCC1 | -8.546% |
| CCN(Cc1cnn(C)c1)S(=O)(=O)N1CCCC1c1ccco1 (stereo not drawn) | 12.89% |
| Nc1nccc(C2CCN(c3cnccn3)C2)n1 (stereo not drawn) | 100.6% |
| Cc1cc(C)cc(N(CCC#N)C(=O)CN2CCCC2c2cccs2)c1 (stereo not drawn) | -27.93% |
| Nc1ccc(C(=O)N2CCCC(c3nccn3Cc3cscn3)C2)cn1 (stereo not drawn) | -28.34% |
| Cc1cccc(CNc2cc(C3CCCNC3)ccn2)n1.Cl (stereo not drawn) | 115.3% |

| Compound | Percent Effect |
| --- | --- |
| CC(C)c1nccn1-c1cncc(C2CCCN(C3CCCCC3)C2)n1 (stereo not drawn) | 98.48% |
| CCN(C)c1ccc(CNC(=O)c2ccc(NC(N)=O)cc2)cc1F | -59.71% |
| O=C(Nc1cnc2n1CCCC2)c1cccc(-n2cnnc2)c1 | -1.722% |
| Cn1ccnc1CN1CCc2onc(COCC3CC3)c2C1.O=C(O)C(F)(F)F | 94.95% |
| NC(=O)CCOc1nc(-c2ccccc2Cl)no1 | -3.331% |
| CCCN(CC)Cn1ncc2cn(-c3ccccc3)nc2c1=O | 21.01% |
| CCOCC(=O)N(C)Cc1nc(C(F)(F)F)cs1 | 102.1% |
| CCCc1cc(NC(=O)c2cc(N3CCNC3=O)c(F)cc2F)n[nH]1 | -4.311% |
| CCc1nc2n(n1)CC(NCc1nc3ccccc3o1)CC2 (stereo not drawn) | -13.4% |
| Cc1nnc(CN2CCCC2c2cccc(Br)c2)o1 (stereo not drawn) | 20.93% |
| Cc1ccc(CN2CCOCC3(CCN(Cc4cccs4)C3)C2)o1.O=C(O)C(F)(F)F.O=C(O)C(F)(F)F (stereo not drawn) | 110.5% |
| COCC1CN(C(=O)c2cccs2)Cc2nccn2C1 (stereo not drawn) | -51.2% |
| CCc1ccc2c(c1)C(CCNC(=O)CSC(F)(F)F)C(=O)N2 (stereo not drawn) | 2.698% |
| Cn1cccc1C(=O)NCc1cnc2n1CCN(C(=O)N1CCCC1)C2 | 10.49% |
| CS(=O)(=O)N1CC2(CCN(C3COC3)C2)Cc2ccccc21 (stereo not drawn) | 109.7% |
| CC(C)CN1C(=O)CC[C@]12CC[C@@H](NC(=O)NCc1cccnc1)CC2.O=C(O)C(F)(F)F | 100.3% |
| Cc1ccccc1CC(=O)NCCNc1nccc(C(F)(F)F)n1 | -4.75% |
| Cc1nc(CN2CCCC2c2ccsc2)nc2ccccc12 (stereo not drawn) | 1.892% |
| C[C@@H]1CN(c2cc(N3CCC(O)CC3)ncn2)C[C@@]1(O)C1CCC1 | 2.327% |
| CN(CC1(CO)CC1)C(=O)C1CCC(=O)N(Cc2ccc(Cl)cc2)C1 (stereo not drawn) | -2.442% |

| Compound | Percent Effect |
| --- | --- |
| COc1ccc(OCC(=O)NS(=O)(=O)c2cc(F)ccc2F)cc1 | 18.57% |
| CCN1Cc2cc(F)ccc2N(C(=O)C2CCC2)CCC1=O | 113.5% |
| O=C(C1CC(=O)N(C2CC2)C1)N1CCC(Oc2ccccc2Cl)CC1 (stereo not drawn) | 2.803% |
| O=C(O)C(F)(F)F.O=C1CCCN1Cc1ncn2c1CN(Cc1cccs1)CCC2 | -6.025% |
| Cc1cc(C)cc(CN2CCN(C(=O)C3CCC3)[C@@H]3CS(=O)(=O)C[C@@H]32)c1 | 5.878% |
| O=C(Cc1ccsc1)N1CCn2cc(Cn3cncn3)nc2C1 | 4.087% |
| Cc1n[nH]c(SCC(=O)N2C[C@H]3CC[C@@H]2CN(c2ncccn2)C3)n1 | -6.945% |
| CN(C)CCN1C(=O)CCC12CCCN(C(=O)c1ccncc1F)C2.O=C(O)C(F)(F)F (stereo not drawn) | 122.1% |
| CC(C)N(C)C(=O)C1CCC(=O)N(CCc2cccc(F)c2)C1 (stereo not drawn) | -15.9% |
| CN1CCC(Oc2ccc(NC(=O)c3ccccc3Br)cc2)CC1 | -1.249% |
| CCC(CC)c1cc(CNC(=O)N2CCCC(C(=O)NC)C2)on1 (stereo not drawn) | -0.3036% |
| CC(C)c1nc(C2CCCN2Cc2ccncc2Cl)no1 (stereo not drawn) | 81.18% |
| Cc1ncsc1C(=O)N[C@@H](Cc1ccccc1)C(N)=O | 5.528% |
| CN(C)CC1CSCCCN1C(=O)c1ccc(=O)[nH]c1 (stereo not drawn) | 13.95% |
| O=C(NCc1cccnc1)C1CN(c2cnc3ccccc3n2)CCN1 (stereo not drawn) | -3.228% |
| CNC(=O)COC1COC2(CCN(Cc3ccncc3F)CC2)C1.O=C(O)C(F)(F)F (stereo not drawn) | 109.2% |
| COc1c(CNCC(O)COc2ccc3c(c2)OCO3)c(C)nn1C (stereo not drawn) | 70.56% |
| CCOCCn1nc(C)cc1C(=O)N1CC[C@](O)(CC)[C@H](O)C1 | -19.56% |
